# Rows were chosen to be rich in hits. Some 3.1% of all compounds tested hit in one or more screens of this group.
# HSF-1 act = increases HSF-1 driven luciferase reporter signal | activation, % at 9 µM | NIH3T3-HGL HSF-1 luciferase reporter, MG132, 8 h; 100% = twice DMSO control signal | hit rate 1.7% among 300,000;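 active = mean replicate activation of at least 50% with a set share of replicates each reaching 50%; inconclusive = only one of those two conditions met; inactive = mean below 50% and too few replicates reaching it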;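 also: 0% = median of the neutral control wells and 100% = twice that signal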
# HSP90 refold inh = blocks HSP90-mediated luciferase refolding in reticulocyte lysate; inhibition, % at 5.6 µM; hit rate 0.91% among 290,000; Rabbit reticulocyte lysate, luciferase refolding luminescence, 3 h;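 active = inhibition above the screen-wide mean plus 3 SD, computed separately per campaign, cut at about 16% in these data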;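 also: 0% = DMSO wells and 100% = 60 µM geldanamycin wells; inhibitors lower the luminescence because luciferase stays unfolded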
# HIF activator = HIF pathway transcriptional activation | U2OS HRE-luciferase reporter, luminescence; normalized: DMSO 0%, desferrioxamine 100% | activation, % at 7.5 µM (by protocol) | hit rate 0.32% among 300,000 | AID 1910;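 active = mean activation of at least 10% of the iron chelator positive control signal, with at least half of replicates also reaching 10%; inconclusive = mean and replicate majority disagree about reaching 10%; inactive = mean and most replicates under 10%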
# ARNT-TACC3 inh = disrupts binding between human ARNT and TACC3. hit rate 0.66% among 390,000. inhibition, % at 9.99 µM. AlphaScreen His-ARNT PAS-B/GST-TACC3 binding, luminescence; TACC3 fragment carries E629A point mutation. Q9Y6A5;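 active = mean inhibition of replicates at least 50% and at least half of replicates each reaching 50%; inconclusive = half or more replicates reach 50% but mean below 50%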;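 also: 0% = complete ARNT plus TACC3 wells and 100% = ARNT alone without TACC3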
# HSF1 inhib = HSF1 inhibition | activity change, negative = inhibition, % at 7.5 µM (by protocol) | hit rate 0.77% among 300,000 | NIH3T3-HGL HSE-luciferase, MG132-induced, luminescence 8 h; stronger effect = lower value;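 active = more than half of replicate wells show activity change below -50%, luminescence cut by over half; inconclusive = some wells, but at most half, below -50%; inactive = no replicate well below -50%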;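 also: luciferase reports HSF-1 transcriptional activity via heat shock element; 0% = median of DMSO wells and -100% = zero luminescence signal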
# Active calls of the source: *; ? = inconclusive; · = no result shown.
SMILES,HSF-1 act,HSP90 refold inh,HIF activator,ARNT-TACC3 inh,HSF1 inhib
COc1cccc2c1-c1c(C(=O)O)cccc1C2=O,-26,2,-1,-4,-5
Cc1nnc(NC(=O)c2ccc(S(=O)(=O)N3CCCCC3C)cc2)o1 (stereo not given),1,4,0,51*,-9
Cc1c(/C(O)=C2\C(=O)C(=O)N(CCCN(C)C)C2c2ccccc2)cnn1-c1ccccc1 (stereo not given),·,42*,·,-7,·
CCN(c1ccccc1)S(=O)(=O)c1ccc(Cl)c(NC(=O)COC(=O)c2cccc(OC)c2O)c1,59*,-4,0,-7,53
Cc1ccccc1S(=O)(=O)N(C)C[C@H]1OCc2ccccc2-c2ccccc2C(=O)N([C@H](C)CO)C[C@H]1C,·,·,·,3,·
Nc1cc(N)nc(SCC(=O)Nc2ccc(Br)cc2Cl)n1,62*,·,2,-2,44
Cc1[nH]n(-c2ccccc2)c(=O)c1C(C[N+](=O)[O-])c1ccc(F)cc1 (stereo not given),282*,-1,0,23,238
CO[C@H]1CC[C@H]2CCOc3ccc(C#N)cc3C(=O)N(C)CCCC(=O)N(C)C[C@@H]1O2,·,·,·,-9,·
NS(=O)(=O)c1ccc(-c2ccc(/C=C3\NC(=S)NC3=O)o2)cc1,-5,1,0,58*,-15
CNC(=O)C[C@@H]1CC[C@H]2[C@@H](COc3ccc(NC(=O)C4CC4)cc3C(=O)N2C)O1,·,·,·,-3,·
Cc1cc(=O)n(CCO)c(O)c1C#N,10,9,0,3,-1
C[C@@H]1CN([C@H](C)CO)S(=O)(=O)c2ccc(C#Cc3ccccn3)cc2O[C@H]1CN(C)Cc1ccccc1,·,·,·,-8,·
CCN(CC)c1ccc(/C=C/c2nc3ccccc3s2)cc1,-85,67*,-1,·,-82*
CCOc1cc(CNCC2CCCN2CC)cc(Cl)c1OC (stereo not given),-81,1,1,-7,-74*
CCOC(=O)c1cc2c(nc1N)CCCC2,8,-4,0,12,1
Cc1noc(C)c1NC(=O)Nc1ccc2c(c1)C(=O)N([C@@H](C)CO)C[C@@H](C)[C@H](CN(C)CC1CC1)OCCCC[C@H](C)O2,·,·,·,-3,·
Cc1cccc(/C=C\c2nc3ccccc3c(=O)[nH]2)c1,34,2,3,0,19
CN(C)c1ccc(/C=C/c2c([N+](=O)[O-])c(=O)n(C)c(=O)n2C)cc1,16,3,-1,7,14
CCC(=O)Nc1ccc2c(c1)C(=O)N(C)C[C@@H](OC)[C@@H](C)CN(C(=O)NC(C)C)[C@@H](C)CO2,·,·,·,-2,·
Cc1csc(SCc2nnc(-c3ccccc3Br)o2)n1,33,4,1,30,23
CC(C)NC(=O)N(C)C[C@H]1Oc2cc(-c3cncnc3)ccc2S(=O)(=O)N([C@@H](C)CO)C[C@@H]1C,·,·,·,3,·
CCN(CC)c1ccc(/C=N/NC(=O)CNC(=O)C2COc3ccccc3O2)c(O)c1 (stereo not given),6,-6,19*,-4,-10
C[C@@H]1CN([C@H](C)CO)C(=O)c2cc(NS(=O)(=O)c3ccccc3)ccc2O[C@@H](C)CCCCO[C@@H]1CN(C)C(=O)c1ccccc1,·,·,·,0,·
C=CCN1C(=O)C(Cc2ccc(OCC)cc2)S/C1=N\N=C\c1cccs1 (stereo not given),56*,-4,1,-1,19
CC(C)OC(=O)c1c(NC(=O)Cn2cnc([N+](=O)[O-])n2)sc2c1CCCC2,58*,3,0,-1,12
SMILES,HSF-1 act,HSP90 refold inh,HIF activator,ARNT-TACC3 inh,HSF1 inhib
Fc1ccccc1Cn1nnc(-c2ccc3c(c2)OCO3)n1,83*,-1,2,-16,52
Cc1ccccc1CN1CCN(S(=O)(=O)c2ccc(F)cc2)CC1,-17,-1,0,-2,4
Cc1cc(/C=C2\Cc3ccccc3C2=O)c(C)n1-c1ccccc1,-74,6,-4,-10,-75*
CCOC(=O)N1CCN(C(=O)c2ccc(Cn3c(=S)[nH]c4cc(OCC)c(OCC)cc4c3=O)cc2)CC1,-39,2,18*,3,-32
C[C@@H]1CN([C@H](C)CO)S(=O)(=O)c2ccc(-c3ccc(F)cc3)cc2O[C@@H]1CN(C)C,·,·,·,-3,·
Cc1ccc(C(=O)Sc2cccccc2=O)cc1,23,10,6,57*,15
COc1cc(NC(=O)c2cccs2)c(C(=O)OCC(=O)c2cc(C)n(-c3ccc(F)cc3)c2C)cc1OC,-68,-2,0,-9,-64*
S=c1[nH]nc(-c2cc(-c3ccccc3)n[nH]2)n1/N=C/C(Br)=C/c1ccccc1,104*,0,8,·,99
O=C(C[C@H]1CC[C@@H]2[C@H](COC[C@@H](O)CN2Cc2ccccc2F)O1)NC1CCC1,·,·,·,12,·
CCn1c(SCC(=O)c2ccc(Cl)cc2)nnc1C(C)C,145*,0,3,-8,148
COC(=O)C[C@@H]1C[C@@H]2c3cc(NC(=O)CN(C)C)ccc3O[C@@H]2[C@H](CO)O1,·,·,·,-4,·
Cc1ccc(S(=O)(=O)Nc2ccc3c(c2)C(=O)N([C@H](C)CO)C[C@@H](C)[C@@H](CN(C)Cc2ccccc2)O3)cc1,·,·,·,-7,·
CCCCn1cnc2c(oc3nc4c(cc32)CCCC4)c1=O,53*,10,0,-13,12
Cc1nnc(-c2cnn(-c3ccccc3)c2N)n1Cc1ccncc1,-1,13,-1,-15,0
CCC(C)(C)NC(=O)C(c1ccc(C)cc1)N(Cc1cccs1)C(=O)c1ccc2c(c1)OCCO2 (stereo not given),55*,-1,-1,13,22
COc1cc2sc3ccc(C#CC4(O)CCCCC4)cc3c(=O)c2cc1OC,-59,·,3,-8,-59*
CSc1ccccc1-c1nnc(NC(=O)Cc2ccccc2)o1,9,-4,0,1,0
O=S(=O)(Nc1cccc2cccnc12)c1ccc(S(=O)(=O)N2CCCC2)cc1,189*,4,0,67*,157
COc1cccc(/C=N\NC(=O)Cn2nnc3ccccc32)c1O,5,-4,16*,·,1
CC(=Nc1ccccc1)c1sc2ccccc2c1O,35,-3,·,10,20
CN1[C@@H]2c3cccc(=O)n3C[C@@H]2[C@@H](CO)[C@@H]1C(=O)NCC1CCCCC1,·,·,·,-10,·
COc1cccc(OCCSc2nnc3sc4ccccc4n23)c1,28,-1,0,4,0
COc1ccc(C2Nc3ccccc3C(=O)N2Cc2ccco2)cc1COc1ccc(F)cc1 (stereo not given),103*,1,-1,-2,67
Nc1ccccc1NC(=O)c1ccccc1,34,-2,25*,-2,4
O=C1/C(=C/c2cccc(O)c2)SC(=S)N1CC1CCCO1 (stereo not given),-10,-7,0,-3,1
CO[C@H](CN(C)S(=O)(=O)c1cccc(Cl)c1)[C@H](C)CN([C@@H](C)CO)S(=O)(=O)c1cccc(Cl)c1,·,·,·,2,·
O=[N+]([O-])c1cccc(-c2ccc(C(=S)N3CCOCC3)o2)c1,79*,1,3,·,49

# Compound activity (PubChem)
